Drawing on PubChem BioAssay (EPA / NIEHS), this text covers AC50 and outcome for 36 molecules.

Some compounds were tested as several samples or in several runs, with calls that do not always agree. Calls of active or inactive are those of the source. How the source made its calls: active means hit-call score of the fitted dose curve at least 0.9, where 1 is the maximum; inactive means score below 0.9.

This experiment is described as follows: ATG_SREBP_CIS: Attagene CIS-FACTORIAL HepG2 Assay for human Sterol Regulatory Element Binding (SREBP) (AID 2282962). As to conditions: HepG2 Attagene cis-factorial SREBP reporter, mRNA; actives raise or lower the signal. As to the method: ATG_CIS is a cell-based, multiplexed-readout assay that uses HepG2, a human liver cell line, with measurements taken at 24 hours after chemical dosing in a 24-well plate.ATG_SREBP_CIS is one of 52 assay component(s) measured or calculated from the ATG_CIS assay. It is designed to make measurements of mRNA induction, a form of inducible reporter, as detected with fluorescence intensity signals by Reverse transcription polymerase chain reaction (RT-PCR) and Capillary electrophoresis technology.Data from the assay component ATG_SREBP_CIS was analyzed into 1 assay endpoint. This assay endpoint, ATG_SREBP_CIS, was analyzed with bidirectional fitting relative to DMSO as the negative control and baseline of activity. Using a type of inducible reporter, measures of mRNA for gain or loss-of-signal activity can be used to understand the reporter gene at the transcription factor-level as they relate to the gene SREBF1. Furthermore, this assay endpoint can be referred to as a primary readout, because this assay has produced multiple assay endpoints where this one serves a reporter gene function. To generalize the intended target to other relatable targets, this assay endpoint is annotated to the dna binding intended target family, where the subfamily is basic helix-loop-helix leucine zipper.
Human liver HepG2 cells are transiently transfected with multiple reporter transcription units (MRTUs) in 6-well plates using FuGene 6 reagent (Roche; 3 ml FuGene/1 mg DNA). The MRTU constructs are regulated by a cis-regulating element (promoter). […] A major difference between the CIS and TRANS system is that in CIS activities of endogenous TFs are measured, whereas the TRANS assay evaluates changes in activities of exogenous, chimeric NR-Gal4 proteins. […] At the end of 24 hour incubation, total RNA was isolated using TriZol reagent (Invitrogen). The isolated RNA is then reverse-transcribed using oligo(dT) primer and Mo-MLV reverse transcriptase (Invitrogen) with DNAse I (Ambion) treatment for 30 min. The one-tenth of the produced cDNA was amplified by PCR using Taq DNA polymerase (Invitrogen) and two reporter sequence-specific primers. The PCR products were fluorescently labeled by primer extension with 6-arboxyfluorescein (6-FAM) 5'-labeled reporter sequence-specific primer (2 min at 95 C, 20 s at 68 C and 10 min at 72 C) and these products were digested with 5U of HpaI (New England Biolabs) for 2h at 37 C. The fragments were purified using Qiaquick PCR columns (Qiagen), analyzed on an ABI 3130xL genetic analyzer (Applied Biosystems) with peak positions identified by using a set of X-rhodamine (ROX)-labeled MapMarker1000 molecular weight standards (BioVentures). The raw capillary electrophoresis data was processed using Attagraph software (Attagene).
On to `N#CC(CCc1ccc(Cl)cc1)(Cn1cncn1)c1ccccc1` (stereo not given), for which the half-maximal activity concentration (AC50) was 8.22 µM (active).

As to `N#Cc1nn(-c2c(Cl)cc(C(F)(F)F)cc2Cl)c(N)c1S(=O)C(F)(F)F` (stereo not given), the outcome was inactive.

`CCOC(=O)CC(SP(=S)(OC)OC)C(=O)OCC` (stereo not given): the call was inactive.

On to `CCCCOC(=O)c1ccccc1C(=O)OCCCC`, for which the result was inactive and the concentration at half-maximal activity (AC50) was 75.8 µM (active).

In the case of `CC(C)C1(C)N=C(c2nc3ccccc3cc2C(=O)O)NC1=O` (stereo not given), the outcome was inactive.

As to `CNC(=S)S`, the molecule was called inactive.

For `COc1nc(NC(C)C)nc(NC(C)C)n1`, the molecule was classed as inactive.

With `COP(N)(=O)SC` (stereo not given), the outcome was inactive.

On to `CO/C=C(/C(=O)OC)c1ccccc1Oc1cc(Oc2ccccc2C#N)ncn1`, for which the AC50 is 32.4 µM (active) [middle of 4 runs] and the call was inactive.

Consider `O=C(O)c1nc(Cl)ccc1Cl`, for which the molecule was called inactive.

`CCNc1nc(Cl)nc(NCC)n1`: the molecule was called inactive.

`CCCN(CCC)c1c([N+](=O)[O-])cc(S(N)(=O)=O)cc1[N+](=O)[O-]`: the outcome was inactive.

Turning to `CC1=C(C(=O)Nc2ccccc2)SCCO1`, the call was inactive.

On to `COC(=O)N(OC)c1ccccc1COc1ccn(-c2ccc(Cl)cc2)n1`, for which the molecule was classed as inactive.

Consider `N#Cc1cc(Br)c(O)c(Br)c1`, for which the molecule was classed as inactive.

For `Oc1ccccc1-c1ccccc1`, the result was inactive and the AC50 was 150 µM (active).

With `Fc1ccc(Oc2ccnc3cc(Cl)cc(Cl)c23)cc1`, the call was inactive.

`C=CC1(C)OC(=O)N(c2cc(Cl)cc(Cl)c2)C1=O` (stereo not given): the call was inactive.

Turning to `CS/C(C)=N/OC(=O)N(C)SN(C)C(=O)O/N=C(\C)SC`, the result was inactive.

As to `OC(c1ccc(Cl)cc1)(c1cncnc1)c1ccccc1Cl` (stereo not given), the molecule was classed as inactive.

For the molecule `CC(Oc1ccc(Cl)cc1Cl)C(=O)O` (stereo not given), the molecule was called inactive.

Consider `CC(C)Oc1cc(-n2nc(C(C)(C)C)oc2=O)c(Cl)cc1Cl`, for which the molecule was classed as inactive.

Take `COc1cnc(OC)n2nc(NS(=O)(=O)c3c(OCC(F)F)cccc3C(F)(F)F)nc12`: the call was inactive.

In the case of `Cc1ccc(-c2c(Cl)nc(C#N)n2S(=O)(=O)N(C)C)cc1`, the result was inactive.

For the molecule `COc1ccc(C(c2ccc(OC)cc2)C(Cl)(Cl)Cl)cc1`, the molecule was classed as inactive.

For `C=CCC1=C(C)C(OC(=O)C2C(C=C(C)C)C2(C)C)CC1=O` (stereo not given), the molecule was classed as inactive.

In the case of `CCc1nn(C)c(C(=O)NCc2ccc(C(C)(C)C)cc2)c1Cl`, the molecule was called inactive.

For the molecule `CON(C)C(=O)Nc1ccc(Cl)c(Cl)c1`, the result was inactive.

With `CCNc1nc(Cl)nc(NC(C)C)n1`, the molecule was classed as inactive.

As to `CCOC(=O)C(Cl)Cc1cc(-n2nc(C)n(C(F)F)c2=O)c(F)cc1Cl` (stereo not given), the molecule was classed as inactive.

Regarding `CCCCC(CC)COC(=O)c1ccccc1C(=O)OCC(CC)CCCC` (stereo not given), the outcome was inactive.

`Cc1c(F)c(F)c(COC(=O)C2C(/C=C(\Cl)C(F)(F)F)C2(C)C)c(F)c1F` (stereo not given): the outcome was inactive.

Consider `CCCC1COC(Cn2cncn2)(c2ccc(Cl)cc2Cl)O1` (stereo not given), for which the AC50 is 15.9 µM (active) and the result was inactive.

On to `O=C(Nc1ccccc1)Nc1ccnc(Cl)c1`, for which the AC50 was 13.1 µM (active).

For `CC1COC(Cn2cncn2)(c2ccc(Oc3ccc(Cl)cc3)cc2Cl)O1` (stereo not given), the AC50 is 1.97 µM (active).

As to `C=CCC1=C(C)[C@@H](OC(=O)[C@@H]2[C@@H](C=C(C)C)C2(C)C)CC1=O`, the outcome was inactive.
